Data from PubChem BioAssay (NCATS).
Values joined by “and” are separate entries in the source; they are usually repeats but may differ in a detail not shown here. Equal entries are not always repeated. Values without a mark were called inactive. Results filed as inconclusive are left out. Active and inactive are the calls of the source. Unless noted, calls come from the whole dose curve; as a rule, active = well fitted curve in either direction with a large enough effect (not every such curve was filed as active); inconclusive = small, poorly fitted or top-dose-only effect, or another doubt; inactive = flat fitted curve, though single readings scatter.

What was measured:
[1] = molecular target: Lysosomal acid glucosylceramidase (Homo sapiens) (UniProt P04062); assay: Glucocerebrosidase-p2 (AID 348; in the data active = potency below about 10 µM; note: potency is the fitted concentration of half-maximal effect); details: purified GBA, blue fluorogenic substrate, 40 min
Lysosomal acid glucosylceramidase (Homo sapiens), sequence (P04062 whole entry, looked up): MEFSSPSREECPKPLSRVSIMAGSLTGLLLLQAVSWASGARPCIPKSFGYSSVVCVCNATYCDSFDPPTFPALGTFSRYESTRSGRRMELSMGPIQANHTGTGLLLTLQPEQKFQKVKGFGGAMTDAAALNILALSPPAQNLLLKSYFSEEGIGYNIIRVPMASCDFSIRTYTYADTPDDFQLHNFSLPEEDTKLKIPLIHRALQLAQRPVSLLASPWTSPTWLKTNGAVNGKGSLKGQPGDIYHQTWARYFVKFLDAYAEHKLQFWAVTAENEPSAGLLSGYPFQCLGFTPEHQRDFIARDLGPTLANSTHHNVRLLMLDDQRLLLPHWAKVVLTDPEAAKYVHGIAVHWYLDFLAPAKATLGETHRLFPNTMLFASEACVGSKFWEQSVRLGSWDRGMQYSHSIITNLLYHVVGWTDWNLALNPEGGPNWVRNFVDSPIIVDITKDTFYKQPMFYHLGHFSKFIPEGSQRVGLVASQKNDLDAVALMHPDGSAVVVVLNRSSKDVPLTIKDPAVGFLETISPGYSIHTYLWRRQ
How it was run: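 Normal human glucocerebrosidase (0.2 nM) with blue fluorogenic substrate (80 uM final) in citrate/phosphate pH 5.9 with 10mM sodium taurocholate, 0.01% tween-20; 40 min RT, NaOH/glycine stop; fluorescence Ex 365/Em 440; AC50 from a titration from 0.6 nM upwards.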

[2] = AP1 Signaling Pathway (AID 357); details: ME-180 AP-1-bla reporter, EGF-induced, beta-lactamase ratio, 5 h; at 7.69 µM (top of the series) unless noted;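 note: ME-180 reporter cells stimulated with EGF at its EC50 level; % is set by controls: 0 for no effect and ±100 for the full control effect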
How it was run: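 First, ME-180 AP-1-bla cells were cultured overnight at 37 °C in low-serum Opti-MEM. Next, titrated compounds with EC50 EGF were incubated 5 hours. Finally, CCF4 was added for 2.5 hours and the 460/530 nm ratio recorded.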

[3] = molecular target: Cytochrome P450 1A2 (Homo sapiens) (UniProt P05177); assay: p450-cyp1a2 (AID 410; calls by dose curve; note: potency is the fitted concentration of half-maximal effect;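 for activity change, negative = inhibition: -100% = full effect of reference inhibitor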)
Cytochrome P450 1A2 (Homo sapiens), sequence (P05177 whole entry, looked up): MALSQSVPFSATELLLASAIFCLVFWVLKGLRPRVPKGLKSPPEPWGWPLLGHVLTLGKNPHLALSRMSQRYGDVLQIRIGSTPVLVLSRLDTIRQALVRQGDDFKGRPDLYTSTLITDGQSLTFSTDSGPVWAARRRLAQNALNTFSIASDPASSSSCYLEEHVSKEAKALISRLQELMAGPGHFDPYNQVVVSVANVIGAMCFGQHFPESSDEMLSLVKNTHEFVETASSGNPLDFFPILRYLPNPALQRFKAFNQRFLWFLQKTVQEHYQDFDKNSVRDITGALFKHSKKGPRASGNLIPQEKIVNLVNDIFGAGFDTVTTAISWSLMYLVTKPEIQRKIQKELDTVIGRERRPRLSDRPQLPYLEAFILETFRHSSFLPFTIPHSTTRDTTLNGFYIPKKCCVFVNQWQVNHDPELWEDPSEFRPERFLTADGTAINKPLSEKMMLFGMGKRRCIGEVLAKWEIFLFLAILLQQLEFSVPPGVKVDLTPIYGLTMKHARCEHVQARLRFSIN
How it was run: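 20nM CYP1A2, 100uM Luciferin-ME (=Km), 100mM KPO4; cpd 10 min RT; +NADPH regen, 60 min RT; stop/detect 20 min; luminescence. Normalized to furafylline 57 uM = full inhibition.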

[4] = NFAT Signaling Pathway (AID 444); details: Jurkat NFAT-bla M1, carbachol, beta-lactamase ratio, 5 h; at 7.69 µM (top of the series) unless noted;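 note: carbachol stimulus at about its EC50 of 1 µM final; % is set by controls: 0 for no effect and ±100 for the full control effect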
How it was run: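 Read-out: CCF4 FRET ratio (460 nm/530 nm) after 1 h RT dye loading, used for %activity and AC50 from titration series. Cells: Jurkat NFAT-β-lactamase/M1 line, treated with compound plus 1 uM carbachol for 5 h, 37 °C.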

[5] = Stat Signaling Pathway (AID 446); details: ME-180 (cervical carcinoma) SIE beta-lactamase reporter, IL-6 stimulated, 5 h; at 7.69 µM (top of the series) unless noted;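 note: ME-180 cervical cancer cells given 40 pM IL-6 alongside compound; SIE-controlled beta-lactamase reporter measured as 460/530 nm FRET emission ratio; % is set by controls: 0 for no effect and ±100 for the full control effect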
How it was run: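 FRET read-out (405 nm excitation, 460/530 nm emission) of a beta-lactamase reporter under a STAT-inducible element in ME-180 cervical carcinoma cells. Cells with compound receive 40 pM IL-6 for 5 h. Values are normalised to AC90 stimulation and AC90 JAK-inhibitor controls.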

[6] = molecular target: Glucocorticoid receptor (Homo sapiens) (UniProt P04150); assay: GR-GFP Redistribution (AID 450;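 active = compounds whose dose series gives a full or clear partial fitted curve of increased nuclear translocation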; note: potency is the fitted concentration of half-maximal effect); details: U2OS GR-GFP nuclear translocation, laser cytometry, 2 h
Glucocorticoid receptor (Homo sapiens), sequence (P04150 whole entry, looked up, the tested form may be a part): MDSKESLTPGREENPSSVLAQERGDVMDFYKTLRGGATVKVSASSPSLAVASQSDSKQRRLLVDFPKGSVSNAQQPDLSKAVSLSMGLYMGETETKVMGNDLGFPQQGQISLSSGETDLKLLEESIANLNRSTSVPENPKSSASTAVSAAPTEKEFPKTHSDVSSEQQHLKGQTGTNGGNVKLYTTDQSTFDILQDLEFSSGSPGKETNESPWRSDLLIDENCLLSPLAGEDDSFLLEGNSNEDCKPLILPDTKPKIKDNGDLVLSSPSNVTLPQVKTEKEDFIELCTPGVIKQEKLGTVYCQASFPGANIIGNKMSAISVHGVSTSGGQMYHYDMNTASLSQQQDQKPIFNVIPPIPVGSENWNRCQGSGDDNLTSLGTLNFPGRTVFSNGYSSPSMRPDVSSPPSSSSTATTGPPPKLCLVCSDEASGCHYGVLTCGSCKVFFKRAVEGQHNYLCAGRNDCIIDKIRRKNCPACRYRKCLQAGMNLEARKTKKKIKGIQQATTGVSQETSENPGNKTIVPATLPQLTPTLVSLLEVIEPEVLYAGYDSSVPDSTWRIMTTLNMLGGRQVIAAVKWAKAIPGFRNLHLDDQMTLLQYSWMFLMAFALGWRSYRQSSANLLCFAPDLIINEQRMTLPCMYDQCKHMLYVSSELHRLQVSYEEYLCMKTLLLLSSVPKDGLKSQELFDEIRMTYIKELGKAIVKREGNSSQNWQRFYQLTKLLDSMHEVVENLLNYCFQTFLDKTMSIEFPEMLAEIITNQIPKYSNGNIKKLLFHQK

[7] = molecular target: Glucocorticoid receptor (Homo sapiens) (UniProt P04150); assay: GR-EFC Redistribution (AID 451; calls by dose curve; note: potency is the fitted concentration of half-maximal effect); details: CHO-K1 GR-EFC translocation, beta-gal luminescence, 2 h
How it was run: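 Translocation of GR-ED fusion to nuclear EA restores b-gal, read by luminescence after 1 h room-temperature detection. Engineered CHO-K1 biosensor cells, 1,000/well, exposed 2 h at 37 C to titrations up to 46 uM final.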

[8] = molecular target: Mitogen-activated protein kinase 10 (Mus musculus) (UniProt Q61831); assay: JNK3 AlphaScreen Assay (AID 530);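 note: kinase came from lysate of stimulated human HepG2 cells; signal reports phosphorylation of biotinylated GST-cJun 1-79 at Ser73 with 10 µM ATP; % is set by controls: 0 for no effect and ±100 for the full control effect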
How it was run: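 Kinase buffer: 20 mM Tris-HCl pH 7.6, 10 mM MgCl2, 1 mM DTT, 0.1 mM Na3VO4, 0.01% Tween-20; ATP 10 uM. Substrate biotin-GST-cJun(1-79), enzyme from activated HepG2 lysates. Detection by Ser73 phospho-antibody AlphaScreen.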

[9] = molecular target: 3',5'-cyclic-AMP phosphodiesterase 4B (Homo sapiens) (UniProt Q07343); assay: qHTS Assay for Inhibitors of PDE-IV (AID 607; active = well fitted activation curve with a large enough effect in the main read-out, with a control signal flat, not every such curve was filed as active; note: % of control where 0% means no effect)
3',5'-cyclic-AMP phosphodiesterase 4B (Homo sapiens), sequence (Q07343 whole entry, looked up): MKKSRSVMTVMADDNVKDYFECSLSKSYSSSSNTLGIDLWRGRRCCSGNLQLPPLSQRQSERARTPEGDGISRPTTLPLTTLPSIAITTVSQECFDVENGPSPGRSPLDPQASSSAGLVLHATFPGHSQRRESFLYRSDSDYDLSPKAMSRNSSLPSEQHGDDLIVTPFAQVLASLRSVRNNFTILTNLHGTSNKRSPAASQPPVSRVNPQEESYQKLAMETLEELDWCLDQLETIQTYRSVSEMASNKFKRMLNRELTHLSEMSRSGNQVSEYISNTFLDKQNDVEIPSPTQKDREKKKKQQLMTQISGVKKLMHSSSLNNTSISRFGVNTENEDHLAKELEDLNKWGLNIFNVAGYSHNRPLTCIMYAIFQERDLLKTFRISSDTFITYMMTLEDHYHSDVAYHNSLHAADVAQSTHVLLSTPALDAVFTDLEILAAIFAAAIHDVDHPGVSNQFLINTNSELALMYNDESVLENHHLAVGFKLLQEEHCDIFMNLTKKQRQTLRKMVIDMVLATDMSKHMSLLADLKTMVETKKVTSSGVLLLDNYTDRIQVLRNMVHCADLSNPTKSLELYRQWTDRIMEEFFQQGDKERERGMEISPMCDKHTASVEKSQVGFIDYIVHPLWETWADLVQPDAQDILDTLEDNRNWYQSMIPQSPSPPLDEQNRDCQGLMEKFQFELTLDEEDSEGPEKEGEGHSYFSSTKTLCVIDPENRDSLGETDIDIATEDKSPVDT
How it was run: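 Cell-based read-out of cAMP via a modified cyclic nucleotide-gated channel and membrane potential dye (535/590 nm) in HEK293 cells expressing PDE4 endogenously. Compounds tested up to 22.9 uM final; 100 uM RO 20-1724 reference.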

Row | SMILES | Potency [1] | activity change, negative = inhibition [2] | Potency [3] | activity change, negative = inhibition [4] | activity, negative = inhibition [5] | Potency [6] | Potency [7] | Potency [8] | Potency [9] | activity change, negative = inhibition [3]
1 | Nc1ncnc2c1ncn2CCCCC(=O)O | > 11.4 µM | 10.7% | inactive | 13.9% | -0.241% | > 46 µM | > 9.22 µM | inactive | inactive | 
2 | O=C(O)C1=C/C(=C(/c2ccccc2)c2cc(C(=O)O)c(O)c3ccccc23)c2ccccc2C1=O | > 11.4 µM | 1.91% and 8.74% | inactive | 12% and -21.2% | 2.38% and 8.71% | > 46 µM | > 9.22 µM | inactive |  | 
3 | O=C1Nc2ccccc2C1=Nc1cccc2ncccc12 | > 11.4 µM | 5.64% | 3.98 µM (active) | -3.54% | 2.41% | > 46 µM | > 9.22 µM | inactive | inactive | 
4 | O=C(CCN1CCOCC1)Nc1ccc(F)cc1F | > 11.4 µM | -2.63% | inactive | 13.2% | 8.47% | > 46 µM | > 9.22 µM | inactive | inactive | 
5 | Cc1cc2nc3[nH]c4c(Cl)cc(Cl)cc4c3nc2cc1C | > 11.4 µM | -14% | 0.631 µM (active) | 11.6% | -5.45% | > 46 µM | > 9.22 µM | inactive | inactive | 
6 | CN(C)CCCn1cnc2cc(Cl)c(Cl)cc21 | > 11.4 µM | 1.9% |  | -23.5% | 11.7% | > 46 µM | > 9.22 µM | inactive | inactive | -20% [at 2.29 µM]
7 | O=NN(Cc1ccc(Cl)cc1)[C@@H](C(=O)O)c1ccccc1 | > 11.4 µM | 15.1% | 5.01 µM (active) | -4.59% | 0.591% | > 46 µM | > 9.22 µM | inactive | inactive | 
8 | Cc1ccc(-[n+]2cc(=O)o[nH]2)cc1 | > 11.4 µM | 4.74% | 3.98 µM (active) | -24.7% | 12.6% | > 46 µM | > 9.22 µM | inactive | inactive | 
9 | COc1cccc(Cn2c(=O)c(C)nc3cnc(Oc4cccc(Cl)c4)nc32)c1 | > 11.4 µM | -22.3% | 25.1 µM (active) | -7.01% | -2.38% | > 9.22 µM | > 46 µM | inactive |  | 
10 | C[C@@](N)(Cc1c[nH]c2ccccc12)C(=O)O | > 11.4 µM | 13.6% | inactive | -4.57% | 10.9% | > 46 µM | > 9.22 µM | inactive | inactive | 
11 | NCCSCCc1ccccc1 | > 11.4 µM | -3.04% | 5.01 µM (active) | 3.22% | 4.42% | > 46 µM | > 9.22 µM | inactive | inactive | 
12 | O=C(O)c1ccc([N+](=O)[O-])c(P(=O)(O)O)c1 | > 11.4 µM | -2.71% | inactive | 12.7% | -0.293% | > 46 µM | > 9.22 µM | inactive | inactive | 
13 | c1c[nH]c(CN2CCN(Cc3ncc[nH]3)CC2)n1 | > 11.4 µM | 4.41% | inactive | -12.2% | -5.33% | > 46 µM | > 9.22 µM | inactive | inactive | 
14 | CC1(C)O[C@H]2[C@@H](O1)[C@@H](On1nnc3ccc(Cl)cc31)O[C@@H]2[C@@H]1COC(C)(C)O1 | > 11.4 µM | -0.0878% |  | 3.42% | 2.63% | > 46 µM | > 9.22 µM | inactive | inactive | -10.9% [at 2.29 µM]
